Measurements published in the antibiotic and cytotoxicity screens of Wong et al. (2023).
About 3,300 (8.5%) of roughly 39,000 compounds were called active. What follows is part of a selection rich in actives, with near analogues and random picks from the rest.

What follows are compounds tested on HepG2 (assay: cytotoxicity call (relative viability < 0.9)). Settings: 10 µM.
In the case of `C[C@@H]1CN([C@H](C)CO)C(=O)c2cc(NC(=O)Nc3ccc(C(F)(F)F)cc3)ccc2O[C@@H](C)CCCCO[C@@H]1CN(C)C(=O)NC1CCCCC1`, the cytotoxicity call is reported as “inactive”. For `O=C(C[C@H]1CC[C@H]2[C@@H](COC[C@H](O)CN2S(=O)(=O)c2cccc(Cl)c2)O1)N1CCOCC1`, the cytotoxicity call was “inactive”. With `C[C@@H]1CN([C@H](C)CO)C(=O)Cc2cc(NS(C)(=O)=O)ccc2O[C@@H]1CN(C)C(=O)Nc1ccc(C(F)(F)F)cc1` the cytotoxicity call was “inactive”. `COc1ccc(S(=O)(=O)N(C)C[C@H]2Oc3c(NC(=O)c4ccncc4)cccc3C(=O)N([C@@H](C)CO)C[C@H]2C)cc1` was tested, and the cytotoxicity call was “active”. With `C[C@H](CO)N1C[C@H](C)[C@@H](CN(C)C(=O)c2ccncc2)OCCCC[C@H](C)Oc2ccc(NS(=O)(=O)c3cn(C)cn3)cc2C1=O` the cytotoxicity call was “inactive”. `CC(=O)OCCc1nc(C(=O)NCc2ccc3c(c2)OCO3)cc2c1[C@@H](CCO)N([S@](=O)C(C)(C)C)C2` was tested, and the cytotoxicity call was “inactive”. `COc1ccc([Si](C)(C)[C@@H]2[C@@H](CC(=O)N(CCO)Cc3ccccc3)O[C@]3(C(=O)N(C)c4c(Br)cc(C)cc43)[C@H]2C)cc1` was tested, and the cytotoxicity call was “inactive”. For `CCCCC[C@H]1C[C@H](O[C@H]2O[C@@H](CO)[C@@H](O)[C@@H](O)[C@@H]2O)CC(=O)O1`, the cytotoxicity call was “inactive”. For `C[C@H]1CN([C@@H](C)CO)C(=O)c2cc(NS(=O)(=O)c3ccc(F)cc3)ccc2O[C@@H]1CN(C)S(=O)(=O)c1ccc(F)cc1`, the cytotoxicity call was “inactive”. `COc1ccc(Br)cc1S(=O)(=O)NC(=O)/C=C/c1ccccc1Cc1ccc2ccccc2c1` was tested, and the cytotoxicity call was “inactive”. With `CC(C)C#Cc1ccc2c(c1)O[C@@H](CN(C)S(=O)(=O)c1cn(C)cn1)[C@H](C)CN([C@H](C)CO)S2(=O)=O` the cytotoxicity call was “inactive”. `COCCNC(=O)C[C@H]1CC[C@H]2[C@H](COc3ccc(NC(=O)Nc4cccc(F)c4)cc3C(=O)N2C)O1` was tested, and the cytotoxicity call was “inactive”. For `C[C@H]1CN([C@@H](C)CO)C(=O)Cc2cc(NS(=O)(=O)c3cccs3)ccc2O[C@@H]1CN(C)S(=O)(=O)c1cn(C)cn1`, the cytotoxicity call was “inactive”. For `C[C@@H]1CN([C@H](C)CO)C(=O)c2cc(NS(C)(=O)=O)ccc2O[C@@H]1CN(C)C(=O)Nc1ccccc1`, the cytotoxicity call was “inactive”. In the case of `O=C(NC(CO)C(O)c1ccc([N+](=O)[O-])cc1)C(Cl)Cl` (configuration not stated), the cytotoxicity call is reported as “active”. For `COc1ccc(CN(C)C[C@@H]2OCCCC[C@@H](C)Oc3ccc(NS(=O)(=O)c4c(C)noc4C)cc3C(=O)N([C@H](C)CO)C[C@H]2C)cc1`, the cytotoxicity call was “inactive”. `CC(=O)c1ccn[nH]1` was tested, and the cytotoxicity call was “inactive”. With `C[C@@H]1CCCCO[C@@H](CN(C)C(=O)Nc2ccccc2)[C@H](C)CN([C@@H](C)CO)C(=O)c2cc(NS(=O)(=O)c3ccc(Cl)cc3)ccc2O1` the cytotoxicity call was “inactive”. In the case of `C[C@H](CO)N1C[C@H](C)[C@H](CN(C)Cc2ccc(Oc3ccccc3)cc2)Oc2c(NC(=O)Nc3ccccc3)cccc2C1=O`, the cytotoxicity call is reported as “inactive”. For `COC(=O)[C@@H](Cc1ccc(-n2cc(COc3ccccc3/C=C(C)/C=C/C(=O)NO)nn2)cc1)N1CC2=C[C@H](C3CC3)n3c(=O)n(C)c(=O)n3[C@@H]2[C@H]1[C@H](O)Cc1ccccc1`, the cytotoxicity call was “inactive”. With `C[C@H]1CN([C@@H](C)CO)C(=O)Cc2cc(NC(=O)Nc3ccccc3)ccc2O[C@@H]1CN(C)Cc1ccc(Cl)c(Cl)c1` the cytotoxicity call was “active”. `C[C@@H]1CN([C@H](C)CO)C(=O)c2cc(NC(=O)Nc3ccc(C(F)(F)F)cc3)ccc2O[C@@H](C)CCCCO[C@@H]1CN(C)C(=O)c1ccccc1` was tested, and the cytotoxicity call was “inactive”. With `Cc1ccc(S(=O)(=O)Nc2ccc3c(c2)CC(=O)N([C@H](C)CO)C[C@H](C)[C@@H](CN(C)C(=O)NC(C)C)O3)cc1` the cytotoxicity call was “inactive”. With `C[C@H]1CCCCO[C@H](CN(C)CC2CCCCC2)[C@@H](C)CN([C@@H](C)CO)C(=O)c2cc(NC(=O)Nc3cccc4ccccc34)ccc2O1` the cytotoxicity call was “active”. With `C[C@@H]1CN([C@H](C)CO)S(=O)(=O)c2ccc(C#Cc3cccnc3)cc2O[C@@H]1CN(C)C(=O)CN(C)C` the cytotoxicity call was “inactive”. With `C[C@@H]1CN([C@@H](C)CO)C(=O)Cc2cc(NC(=O)Nc3ccc(C(F)(F)F)cc3)ccc2O[C@@H]1CN(C)Cc1ccc(Oc2ccccc2)cc1` the cytotoxicity call was “active”. With `CCCN(C)C[C@H]1OCCCC[C@@H](C)Oc2ccc(NC(=O)Cc3ccccc3)cc2C(=O)N([C@H](C)CO)C[C@H]1C` the cytotoxicity call was “inactive”. In the case of `CN1C(=O)c2cc(NC(=O)Nc3ccccc3F)ccc2OC[C@H]2O[C@@H](CC(=O)Nc3cccc(Cl)c3)CC[C@@H]21`, the cytotoxicity call is reported as “active”. With `CO[C@H](CN(C)S(=O)(=O)c1ccc(F)cc1)[C@@H](C)CN([C@H](C)CO)S(=O)(=O)c1cccc(Cl)c1` the cytotoxicity call was “inactive”. In the case of `C[C@@H]1CN([C@@H](C)CO)C(=O)c2cc(NS(=O)(=O)c3ccc(Cl)cc3)ccc2O[C@@H](C)CCCCO[C@H]1CN(C)Cc1ccc(C(F)(F)F)cc1`, the cytotoxicity call is reported as “active”. In the case of `COc1ccc(CN(C)C[C@H]2OCCCC[C@@H](C)Oc3ccc(NC(=O)CCC(F)(F)F)cc3C(=O)N([C@H](C)CO)C[C@H]2C)cc1`, the cytotoxicity call is reported as “inactive”. `C[C@H](CO)N1C[C@H](C)[C@H](CN(C)Cc2ccc(Oc3ccccc3)cc2)Oc2ccc(NC(=O)CCCN(C)C)cc2CC1=O` was tested, and the cytotoxicity call was “inactive”. For `COc1cccc(S(=O)(=O)Nc2ccc3c(c2)[C@@H]2C[C@@H](CC(=O)NCc4cccc(F)c4)O[C@H](CO)[C@@H]2O3)c1`, the cytotoxicity call was “inactive”. In the case of `Cc1noc(C)c1NC(=O)Nc1ccc2c(c1)CC(=O)N([C@@H](C)CO)C[C@H](C)[C@H](CN(C)Cc1ccc(C(F)(F)F)cc1)O2`, the cytotoxicity call is reported as “inactive”. For `C[C@@H]1CN([C@@H](C)CO)S(=O)(=O)c2ccc(C#C[C@@H](C)O)cc2O[C@H]1CN(C)C(=O)c1ccccc1`, the cytotoxicity call was “inactive”. With `C[C@@H]1CN([C@@H](C)CO)C(=O)c2cc(NC(=O)Nc3ccccc3)ccc2O[C@@H]1CN(C)C(=O)Nc1ccc(C(F)(F)F)cc1` the cytotoxicity call was “inactive”. In the case of `C[C@@H]1CN([C@@H](C)CO)C(=O)c2cc(NC(=O)NC3CCCCC3)ccc2O[C@@H](C)CCCCO[C@H]1CN(C)CC1CCCCC1`, the cytotoxicity call is reported as “active”. `N#C[C@@H]1C(=O)NC(=O)[C@@H](C#N)C12CCCC2` was tested, and the cytotoxicity call was “inactive”. For `O=C(c1cccnc1)N1CCOCC1`, the cytotoxicity call was “active”. For `C[C@@H]1CN([C@H](C)CO)C(=O)c2cc(NC(=O)CCC(F)(F)F)ccc2O[C@@H](C)CCCCO[C@@H]1CN(C)Cc1ccc(C(F)(F)F)cc1`, the cytotoxicity call was “inactive”. With `COc1ccc(S(=O)(=O)N(C)C[C@H]2OCc3cn(nn3)CCCC(=O)N([C@H](C)CO)C[C@@H]2C)cc1` the cytotoxicity call was “inactive”. In the case of `COc1ccc(CN(C)C[C@@H]2Oc3ccc(NC(=O)Nc4ccc(C(F)(F)F)cc4)cc3C(=O)N([C@H](C)CO)C[C@H]2C)cc1`, the cytotoxicity call is reported as “active”. With `COCC#Cc1ccc([C@H]2[C@H](CO)N3C(=O)CN(C(=O)c4ccncc4)C[C@@H]23)cc1` the cytotoxicity call was “inactive”. `C[C@@H]1CCCCO[C@H](CN(C)Cc2ccc(C(F)(F)F)cc2)[C@H](C)CN([C@H](C)CO)C(=O)c2cc(NS(=O)(=O)c3cccs3)ccc2O1` was tested, and the cytotoxicity call was “active”. In the case of `COCCNC(=O)C[C@@H]1CC[C@@H]2[C@@H](COc3ccc(NC(=O)Nc4cccc(F)c4)cc3C(=O)N2C)O1`, the cytotoxicity call is reported as “inactive”. In the case of `C[C@H](CO)N1C[C@H](C)[C@@H](CN(C)C(=O)CCC(F)(F)F)OCCCC[C@H](C)Oc2ccc(NC(=O)C3CCCCC3)cc2C1=O`, the cytotoxicity call is reported as “inactive”. With `COCC#Cc1ccc([C@@H]2[C@@H](CO)N3C(=O)CN(C(=O)C4CCOCC4)C[C@@H]23)cc1` the cytotoxicity call was “inactive”. `C[C@H](CO)N1C[C@H](C)[C@@H](CN(C)CC2CCCCC2)OCCCC[C@H](C)Oc2ccc(NC(=O)Nc3ccc(C(F)(F)F)cc3)cc2C1=O` was tested, and the cytotoxicity call was “active”. In the case of `NC(=O)CCN1C(=O)c2ccccc2C1=O`, the cytotoxicity call is reported as “inactive”. In the case of `C[C@@H]1CN([C@@H](C)CO)C(=O)c2cc(NC(=O)Nc3ccc(F)cc3)ccc2O[C@@H]1CN(C)C(=O)Nc1ccc(C(F)(F)F)cc1`, the cytotoxicity call is reported as “inactive”. With `COc1ccccc1C#Cc1cnc2c(c1)C(=O)N([C@H](C)CO)C[C@@H](C)[C@H](CN(C)C(=O)CC1CC1)O2` the cytotoxicity call was “inactive”. With `O=C(Nc1cccc2cccnc12)[C@@H]1[C@H](c2ccc(C(F)(F)F)cc2)CC(=O)N1C(=O)OCc1ccccc1` the cytotoxicity call was “inactive”. With `COc1ccc2c3c([nH]c2c1)[C@@H](CO)N(C[C@]13CN(C1)S(=O)(=O)c1cn(cn1)C)C(=O)Nc1ccc(cc1)F` the cytotoxicity call was “inactive”. With `CN(C)S(=O)(=O)N1CCN(CC(=O)Nc2ccc(Br)cc2)CC1` the cytotoxicity call was “inactive”. With `Cc1noc(C)c1S(=O)(=O)N(C)C[C@H]1Oc2c(NS(=O)(=O)c3cn(C)cn3)cccc2C(=O)N([C@@H](C)CO)C[C@H]1C` the cytotoxicity call was “inactive”. In the case of `O=C(O)c1cc2n(n1)CCC2`, the cytotoxicity call is reported as “inactive”. With `C[C@H]1CCCCO[C@H](CN(C)Cc2ccc(C(=O)O)cc2)[C@@H](C)CN([C@@H](C)CO)C(=O)c2cc(NS(=O)(=O)c3ccccc3)ccc2O1` the cytotoxicity call was “inactive”. For `C[C@H](CO)N1C[C@H](C)[C@@H](CN(C)Cc2ccc(-c3ccccc3)cc2)Oc2ccc(NC(=O)CCC(F)(F)F)cc2CC1=O`, the cytotoxicity call was “inactive”. For `C[C@@H]1CCCCO[C@H](CN(C)C(=O)NC2CCCCC2)[C@@H](C)CN([C@H](C)CO)C(=O)c2cc(NC(=O)Nc3ccc(F)cc3)ccc2O1`, the cytotoxicity call was “inactive”. In the case of `COc1cccc(NC(=O)N2C[C@@H](O)COC[C@H]3O[C@@H](CC(=O)NCc4ccccc4F)CC[C@@H]32)c1`, the cytotoxicity call is reported as “inactive”. With `COc1ccc(COC[C@]23N=C4SCCCN4[C@H](c4ccccc4O2)[C@H]3CO[Si](C)(C)C(C)(C)C)cc1` the cytotoxicity call was “active”. With `COc1ccc(S(=O)(=O)N(C)C[C@@H]2OCCCC[C@H](C)Oc3ccc(NC(=O)C4CCCCC4)cc3C(=O)N([C@H](C)CO)C[C@@H]2C)cc1` the cytotoxicity call was “inactive”. `COc1cc(C(=O)N2CCN(CCN3C(=O)c4cccc5cccc(c45)C3=O)CC2)cc(OC)c1OC` was tested, and the cytotoxicity call was “inactive”. `CN(C)CC#Cc1ccc([C@@H]2[C@@H](CO)N3C(=O)CN(C(=O)c4cccnc4)C[C@@H]23)cc1` was tested, and the cytotoxicity call was “inactive”. For `CN1CCN(C(=O)C[C@H]2CC[C@@H]3[C@@H](COc4ccc(NC(=O)c5ccc(F)c(F)c5)cc4C(=O)N3C)O2)CC1`, the cytotoxicity call was “inactive”. In the case of `CN(C)c1ccc2nc3ccc(N(C)C)cc3[s+]c2c1.O.[Cl-]`, the cytotoxicity call is reported as “active”. In the case of `C[C@@H]1CN([C@H](C)CO)C(=O)c2cccc(NC(=O)CCCCCC(=O)Nc3ccccc3N)c2O[C@H]1CN(C)Cc1ccccc1`, the cytotoxicity call is reported as “inactive”.
